Results filed as inconclusive are left out. Activity calls are given as the source filed them. Calls come from the whole dose curve.
biological target: Peroxisome proliferator-activated receptor delta (Homo sapiens) (UniProt Q03181); experiment: qHTS assay to identify small molecule agonists of the peroxisome proliferator-activated receptor delta (PPARd) signaling pathway (AID 743212); conditions: HEK293H PPARd-UAS-bla, beta-lactamase FRET ratio, 17 h; series mostly up to 62.6 µM
Text: U.S. Tox21 Program National Center for Advancing Translational Sciences [NCATS] NIH Chemical Genomics Center [NCGC] U.S. Environmental Protection Agency [EPA] National Institutes of Environmental Health Sciences [NIEHS] National Toxicology Program [NTP] U.S. Food and Drug Administration [FDA] Tox21 Assay Overview: The peroxisome proliferator-activated receptors (PPARs) are lipid-activated transcription factors of the nuclear receptor superfamily with three distinct subtypes namely PPAR alpha, PPAR delta (PPARd) and PPAR gamma. All these subtypes heterodimerizes with Retinoid X receptor (RXR) and have different physiological functions. […] To identify the compounds that activate PPAR-delta signaling, GeneBLAzer PPAR delta UAS-bla HEK293H cell line (Invitrogen, Carlsbad, CA, USA) containing a beta-lactamase reporter gene under the control of an Upstream Activator Sequence (UAS) was used to screen the Tox21 compound library.
Tox21 Assay Protocol Summary: PPARd-bla cells were dispensed at 3000 cells/6uL/well in 1536-well black wall/clear bottom plates using a Multidrop Combi (Thermo Fisher Scientific, Waltham, MA) dispenser. After the assay plates were incubated at 37 C and 5% CO2 for 5 h, 23 nL of compounds dissolved in DMSO, positive controls or DMSO only was transferred to the assay plate by a Pintool station (Kalypsys, San Diego, CA). The assay plates were incubated at 37C for 17 h. After 1 uL of LiveBLAzerTM B/G FRET substrate was added using a Bioraptr Flying Reagent Dispenser (FRD) workstation (Beckman Coulter, Indianapolis, IN, USA), the plates were incubated at room temperature for 2 h, and fluorescence intensity was measured by an Envision plate reader (PerkinElmer, Shelton, CT).

Chain of Peroxisome proliferator-activated receptor delta (Homo sapiens) (Q03181 whole entry, looked up): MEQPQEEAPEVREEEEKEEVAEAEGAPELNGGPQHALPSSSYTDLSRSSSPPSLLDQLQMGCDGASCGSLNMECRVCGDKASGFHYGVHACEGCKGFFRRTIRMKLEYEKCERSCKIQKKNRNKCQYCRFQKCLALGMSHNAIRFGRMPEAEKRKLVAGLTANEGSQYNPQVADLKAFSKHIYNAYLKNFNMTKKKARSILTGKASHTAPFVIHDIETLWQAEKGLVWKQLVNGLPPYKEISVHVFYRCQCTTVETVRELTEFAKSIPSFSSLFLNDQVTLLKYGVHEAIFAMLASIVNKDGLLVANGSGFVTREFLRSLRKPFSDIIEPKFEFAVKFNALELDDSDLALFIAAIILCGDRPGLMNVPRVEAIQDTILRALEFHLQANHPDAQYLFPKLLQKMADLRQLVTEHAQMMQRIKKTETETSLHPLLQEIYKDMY

Row | Structure (SMILES) | outcome
1 | O=[N+]([O-])C(Br)(CO)CO | inactive
2 | CCCCc1c(C)nc(NCC)nc1OS(=O)(=O)N(C)C | inactive
3 | CCO[C@H]1O[C@@H]2OC3(C)CC[C@H]4[C@H](C)CC[C@@H]([C@H]1C)[C@@]24OO3 | inactive
4 | II | inactive
5 | Clc1cccc2ccccc12 | inactive
6 | CCCCCCCCCCOC(=O)c1ccccc1C(=O)OCCCCCCCCCC | inactive
7 | O=NN1CCNCC1 | inactive
8 | CC(O)(CS(=O)(=O)c1ccc(F)cc1)C(=O)Nc1ccc(C#N)c(C(F)(F)F)c1 (stereo not given) | inactive
9 | O=C=Nc1ccc(Cl)cc1 | inactive
10 | CCOP(O)OCC | inactive
11 | CC(C)=CCOc1c2occc2cc2ccc(=O)oc12 | inactive
12 | CC(C)(CCl)C(=O)Cl | inactive
13 | CCC(Cl)CCl (stereo not given) | inactive
14 | COP(=S)(OC)Oc1cc(Cl)c(I)cc1Cl | inactive
15 | O=Cc1ccc2c(c1)OCO2 | inactive
16 | ClCc1cccc(Cl)c1 | inactive
17 | CC(=O)[C@H]1CC[C@H]2[C@@H]3CC[C@H]4C[C@](C)(O)CC[C@]4(C)[C@H]3CC[C@]12C | inactive
18 | CCOP(=S)(OCC)Oc1nc(Cl)c(Cl)cc1Cl | inactive
19 | CNC(C)Cc1ccccc1OC (stereo not given) | inactive
20 | C[C@H]1CNCCc2ccc(Cl)cc21 | inactive

Row | Structure (SMILES) | outcome
21 | O=C(O)COc1ccc(Cl)cc1 | inactive
22 | C=CCCl | inactive
23 | CCOc1ccc(C(C)(C)COCc2cccc(Oc3ccccc3)c2)cc1 | inactive
24 | CCCCNP(N)(N)=S | inactive
25 | CC[C@H]1C[C@H]2[C@@H]3CCC4=CC(=O)CC[C@@H]4[C@H]3CC[C@]2(C)[C@H]1O | inactive
26 | c1ccoc1 | inactive
27 | O=C(CBr)c1ccccc1 | inactive
28 | Nc1ccc(N=Nc2ccc(-c3ccc(N=Nc4c(S(=O)(=O)O)cc5cc(S(=O)(=O)O)c(N=Nc6ccccc6)c(O)c5c4N)cc3)cc2)c(N)c1 | inactive
29 | CCOP(=S)(OCC)Oc1cc(Cl)c(Br)cc1Cl | inactive
30 | N#C/C(N)=C(/N)C#N | inactive
31 | CC1CC(CC2CCC(N)C(C)C2)CCC1N (stereo not given) | inactive
32 | COC(N)=O | inactive
33 | COC(=O)c1cncn1C(C)c1ccccc1 (stereo not given) | inactive
34 | O=Cc1ccc(Cl)cc1Cl | inactive
35 | COc1c(C(C)(C)C)cc([N+](=O)[O-])c(C)c1[N+](=O)[O-] | inactive
36 | CCc1ccc(C(=O)NN(C(=O)c2cc(C)cc(C)c2)C(C)(C)C)cc1 | inactive
37 | CN1C(=O)NC(=O)C(C)(C2=CCCCC2)C1=O (stereo not given) | inactive
38 | [O-][Cl+]O | inactive
39 | CCOC(=O)[C@]1(c2ccccc2)Oc2ccccc2[C@@H]1N | inactive
40 | O=C(C(Cl)(Cl)Cl)C(Cl)(Cl)Cl | inactive

Source: PubChem BioAssay (Tox21)
